Bioassay records from PubChem.
Dicer processing: inhibitors of Dicer pre-microRNA processing, primary screen, biochemical, cat-ELCCA, chemiluminescence; z-score at 25 µM; Endoribonuclease Dicer (Homo sapiens), Q9UPY3; 47,000 tested, 6% active; cat-ELCCA pre-miR-21 Dicer processing; hits give high values; AID 1347074, 2019; in the data active = z-score above about 3, passing the limit was not always enough;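 also: plate controls were vehicle for no effect and no enzyme for full effect; higher signal means more uncleaved substrate so more Dicer inhibition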
Starred values were filed as active, the others as inactive. The sample as a whole holds a higher share of hits than the screen did.

SMILES | Dicer processing
Cc1ccc(C2CC(C(F)(F)F)n3nc(C(=O)N4CCCCC4)c(Cl)c3N2)cc1 (stereo unspecified) | 0.49
COc1ccc(-c2c(C)nn3c(C)cc(C)nc23)cc1OC | 4.8*
Cc1cccc(-n2ncc3c2ncn2nc(COc4c(C)cccc4C)nc32)c1 | 0.18
CC(C)c1ccc(-c2csc(NC(=O)C3C4CCC(C4)C3C(=O)O)n2)cc1 (stereo unspecified) | 1.8
O=C(C1=C(O)C(=O)N(CCCn2ccnc2)C1c1cccnc1)c1cccs1 (stereo unspecified) | 3.1*
CCCCNC(=O)Nc1cc(C(C)(C)C)nn1C | -1.8
COC(OC)(C(C#N)c1ccccc1)C(F)(F)F (stereo unspecified) | 0.52
CCOC(=O)C1CCN(S(=O)(=O)c2ccc3oc4ccccc4c3c2)CC1 | -0.96
CCc1nnc(NC(=O)c2cc(Br)ccc2Cl)s1 | 0.34
Cc1nn(Cc2nnc(SCC(=O)C(C)(C)C)o2)c(C)c1Br | 1.9
Cc1cccc(NC(c2ccccc2C)c2ccc3ccc(C)nc3c2O)n1 (stereo unspecified) | 5.3*
C=CCSc1nc(N2CCOCC2)c2c(c1C#N)CC(C)(C)SC2 | -0.83
Nc1cccc(-c2nc3ccccc3o2)c1 | 0.17
CCCCc1nc(SCC(=O)NC2CCCCC2)n[nH]1 | 0.32
COc1cc([N+](=O)[O-])c(C)cc1Sc1ccc(C)cc1 | -0.13
CCOc1ccc(/C(O)=C2/C(=O)C(=O)N(CCCOC)C23C(=O)N(CC)c2ccccc23)cc1 (stereo unspecified) | -7.4
CCCCCOCC1CC2(CC(C)(c3csc(Nc4ccccc4)n3)OC2=O)C(=O)O1 (stereo unspecified) | -0.43
C=CCN1C(=O)C(O)(CC(=O)c2ccccc2)c2ccccc21 (stereo unspecified) | -0.1
Fc1ccccc1CN1CCN(C2CCN(Cc3ccccc3)CC2)CC1 | -1.2
N#Cc1cn(C2CC2)c(=O)n(Cc2ccccc2)c1=O | 0.8
COc1ccc(Cl)cc1N1C(=O)C2C(c3ccccc3)OC3(C(=O)c4ccccc4C3=O)C2C1=O (stereo unspecified) | 4.1*
CCOc1ccc(C2c3c(oc4ccccc4c3=O)C(=O)N2c2nnc(C(C)C)s2)cc1OC (stereo unspecified) | 1
CC(O)CNC(=S)NC1CC2CCC1C2 (stereo unspecified) | -0.41
CSc1nn(-c2ccccc2)cc1/C(N)=N/O | 6*
c1ccc(Nc2nc3c(s2)CCCC3)cc1 | 4*
SMILES | Dicer processing
Cc1ccc(/C(O)=C2/C(=O)C(=O)N(CCCN(C)C)C23C(=O)N(C)c2ccccc23)cc1F (stereo unspecified) | -0.29
COc1ccc(Nc2nc(N)nc(CN3CCOCC3)n2)cc1 | -0.21
Cn1c(SCC(=O)N/N=C/c2ccc(OCc3ccccc3)cc2)nnc1-c1ccccc1 | -0.56
CN1N=C2c3ccccc3CCC2C1c1ccc(F)cc1 (stereo unspecified) | 0.59
Cc1ccnc(NS(=O)(=O)c2ccccc2)c1 | 1.5
COC(=O)c1sc(Br)c(Br)c1O | -0.72
COCCCNC(=S)N/N=C/c1ccc(O)cc1 | -0.81
CCCOC(=O)C1C2C=CC3(CN(Cc4ccc(C)cc4)C(=O)C13)O2 (stereo unspecified) | -1.2
Cc1ccc(Oc2ccc([N+](=O)[O-])cn2)c([N+](=O)[O-])n1 | -0.84
CCOC(=O)c1ccc(NC(=S)N/N=C/c2ccccc2Cl)cc1 | 9.9
CC1CCCN(S(=O)(=O)c2cccc(-c3cn4ccccc4n3)c2)C1 (stereo unspecified) | -0.62
CCN1C(=O)c2cccc3c(S(=O)(=O)NC(C(=O)O)C(C)C)ccc1c23 (stereo unspecified) | 0.08
O=C(CN1C(=O)c2ccccc2S1(=O)=O)c1ccccc1 | -1.1
CCCC1=C(c2ccccc2)C(=O)NC1 | -0.94
Cc1ccc2oc(C(F)(F)F)cc(=O)c2c1 | 3.5*
NC(=O)NC(=O)Nc1ccccc1Cl | 6*
Cc1ccc(Cl)cc1N1C(=O)CCC(C)(C)C1=O | 3.3*
O=c1c2cc(-c3ccccc3)sc2n(Cc2ccccc2)c(=O)n1-c1ccccc1 | 1.7
CC(C)CNC(=S)NC(=O)c1csc([N+](=O)[O-])c1 | 1.1
O=C(Nc1ccc(Oc2ccc(Cl)cc2C2CCCCC2)nc1)C1CCCCC1 | -1.2
O=C(NNC(=S)Nc1ccccc1C(F)(F)F)c1ccc(-c2ccc(Cl)cc2)s1 | 4.3*
CCSc1nnc2c(n1)OC(c1ccc(N(C)C)cc1)Nc1ccccc1-2 (stereo unspecified) | 1.4
COC(=O)C1=C(C)NC2=C(C(=O)CC(c3ccc(OC)c(OC)c3)C2)C1c1ccc(OC)cc1OC (stereo unspecified) | 2.9
Cc1noc(COc2ccccc2)c1C(=O)O | 0.71
CCOC(=O)CSc1sc(C(=O)OCC)c(-c2ccc(Cl)cc2)c1C#N | -2
O=S(=O)(Nc1ccccn1)c1ccc(C(F)(F)F)cc1Cl | -0.2
C#CC(O)(c1ccc(OC)cc1)c1ccccc1F (stereo unspecified) | 4.1*
CC(Cc1c[nH]c2ccccc12)C(=O)O (stereo unspecified) | 5*
CCCCCCCC/C=C\CCCCCCCC(=O)NCCc1ccc(O)c(O)c1 | 1.1
